# Only some compounds are listed: those with a hit (about 2.9% of all), similar ones and a draw of the others.
# SMARCA2 activ: increases SMARCA2 function in MMTV reporter cells | MG213 cells, MMTV-luciferase reporter, dexamethasone, overnight | activation, % at 9.1 µM | hit rate 1% among 370,000; in the data active means activation above about 7.8%;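 further: 0% = vehicle wells and 100% = reference activator wells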
# FAS TE block: inhibitors of human fatty acid synthase thioesterase domain; hit rate 0.67% among 360,000; recombinant FAS-TE, OMFH fluorogenic substrate, fluorescence endpoint; inhibition, % at 15 µM; AID 602261;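 active means compounds whose normalised, plate-corrected inhibition of enzyme fluorescence in the single-dose primary screen is 50% or more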;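 further: 0% = DMSO with enzyme and 100% = substrate without enzyme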
# FXN GAA850 act: frataxin GAA850 promoter activation | HEK293 lucGAA850 FXN promoter luciferase reporter, 24 h; percent of 10 µM SAHA response | activation, % at 6 µM | hit rate 0.56% among 360,000 | AID 540364;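 active means activation above the average of all compounds screened plus 3 SD, cutoff fixed separately per campaign, cut at about 7.5% in these data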;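 further: 0% = DMSO wells and 100% = 10 µM SAHA wells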
# KLK7 zymogen act: activators of human kallikrein-7 zymogen. P49862. purified proKLK7, EDANS-DABCYL substrate fluorescence; 100% is mature enzyme control, 0% vehicle. activation, % at 7 µM. hit rate 0.9% among 370,000;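 active means activation above the mean of all tested compounds plus 3 SD, computed per campaign excluding outliers beyond control limits, cut at about 13% in these data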
# SMARCA2 act conf: confirmation of SMARCA2 (BRM) function activators; shares compounds with SMARCA2 activ; MG213 cells, MMTV-luciferase with dexamethasone, luminescence, overnight; MG213 cells expressing E1A, Rb sequestered; DMSO wells 0%, reference activator 100%; activation, % at 9.1 µM; hit rate 30% among 3,500; AID 652260;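 active means activation above its plate's cutoff, the mean activation of tested wells plus 3 SD, cut at about 7.9% in these data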
# VP16 Luc act: GAL4-VP16 reporter activation counter-screen; shares compounds with SMARCA2 activ; HEK293 GAL4-VP16 pG5luc reporter, luciferase luminescence; scaled: DMSO wells 0%, SAHA wells 100%; activation, % at 9.1 µM; hit rate 41% among 3,500;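 active means activation above the solvent-only control well mean plus 3 SD, averaged across control plates, cut at about 5.2% in these data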
# * hit, by the source's call; nt = no result shown; ! = not confirmed by another sample.
SMILES,SMARCA2 activ,FAS TE block,FXN GAA850 act,KLK7 zymogen act,SMARCA2 act conf,VP16 Luc act
COc1cccc(/C=N/N2CCOCC2)c1O,10*,-12,3,-2,4,3
CC1CCc2c(sc(NC(=O)C3CCCO3)c2C#N)C1 (centres undefined),14*,6,6,0,4,12*
Cc1coc2c1c(C)cc1oc(=O)c(CC(=O)NCC(=O)NCC(=O)O)c(C)c12,-1,-9,1,10,nt,nt
Oc1cccc(Nc2nc(O)c(/C=C3\C=Nc4ccccc43)s2)c1,11*,-3,-2,1,15*,6.5*
CCOC(=O)CSc1nc(C)c(C(C)=O)cc1C#N,8.2*,4,2,0,2,0
CCC(C)(C)NC(=O)C(C(C)C)N(CC1CCCO1)C(=O)CNS(=O)(=O)c1ccccc1 (centres undefined),0,-1,1,0,nt,nt
O=C(CSc1ccc(-c2cccs2)nn1)N1CCCCCC1,13*,-2,2,0,5,5.7*
Cc1cccc(NC(=O)CNC(=O)COC(=O)C2CC2C)c1C (centres undefined),2,-8,0,0,nt,nt
CCOC(=O)c1c(C)[nH]c(C(=O)OCCOc2ccc(Cl)cc2)c1C,1,12,3,0,nt,nt
Fc1cccc(CSc2ccc(-c3ccco3)nn2)c1,15*,16,5,-1,13*,5.5*
COCCn1c(SCC#N)nnc1-c1ccc(OC)cc1,1,-7,0,0,nt,nt
CCOc1ccc(N2C(=O)CC(SCCN)C2=O)cc1 (centres undefined),14*,-8,1,0,7.8*,9.6*
CCOC(=O)c1nc(C)nc(Sc2n[nH]c(-c3cc(Cl)cc(Cl)c3)n2)c1C,-3,10,-1,0,nt,nt
O=C(Nc1ccc(F)cc1)c1cnccn1,8.7*,-6,1,0,2,2
O=C(OCC(=O)N1CCN(S(=O)(=O)c2ccc(Cl)cc2)CC1)c1cccc(OC(F)F)c1,1,14,-1,0,nt,nt
Cc1[nH]nc2c1C(c1ccco1)C(C#N)=C(N)O2 (centres undefined),0,-9,-1,-1,nt,nt
c1ccc(-c2nc3ccccc3nc2-c2ccc(CN3CCC(c4nc5ccccc5[nH]4)CC3)cc2)cc1,8.7*,nt,nt,-3,0,2
Cc1ccnc(NC(=S)NC(=O)/C=C/c2ccco2)c1,8.0*,-7,4,1,11*,8.9*
Cc1ccc(/C=N/N=C/c2ccc(C)s2)s1,4,16,3,-1,nt,nt
CCN(CC)Cc1cc(Nc2ccnc3cc(Cl)ccc23)ccc1O,8.2*,-1,2,-1,20*!,-2
COC(=O)c1sccc1NC(=O)c1ccc(OC)cc1,17*,15,2,0,5,0
CCOC(=O)N1CCN(C(=O)CS(=O)(=O)c2cn(Cc3ccc(F)cc3)c3ccccc23)CC1,8.0*,-4,-1,1,-1,3
C/C(N)=C(/C#N)C(=O)CSc1cc(C)c2cc(C)cc(C)c2n1,8.5*,19,4,0,-2,-1
O=C(NCc1c(F)cccc1F)C1CCC(CNS(=O)(=O)c2cccc3cccnc23)CC1 (centres undefined),4,nt,nt,0,nt,nt
CN(C)c1cccc(O)c1,-3,0,0,0,nt,nt
SMILES,SMARCA2 activ,FAS TE block,FXN GAA850 act,KLK7 zymogen act,SMARCA2 act conf,VP16 Luc act
O=c1[nH]c2cc3c(cc2cc1C(c1nnnn1CC1CCCO1)N1CCCCCC1)OCCO3 (centres undefined),0,-5,1,12,nt,nt
COc1ccccc1C(=O)Cc1ccccc1,1,1,2,0,nt,nt
N#C/C(=C/c1cccs1)c1nc2ccccc2[nH]1,9.3*,-2,7,0,24*,4
Cc1ccnc(N2C(=O)c3cccc4c([N+](=O)[O-])ccc(c34)C2=O)c1,9.9*,-146,-2,0,-14,4
Cc1nc(SCC(=O)Nc2ccc(F)cc2)c(C#N)c(C)c1CC(=O)c1ccc(Br)cc1,2,-3,1,0,nt,nt
O=C(COC(=O)c1ccc(NS(=O)(=O)c2cccs2)cc1)Nc1nc2c(F)c(F)c(F)cc2s1,nt,11,2,nt,nt,nt
Cc1ccc(-n2nc(CN3CCOCC3)c(-c3ccccc3)c2N)cc1Cl,-3,8,-1,-1,nt,nt
CSc1nc2ccccc2n1Cc1cccc(F)c1,-1,2,3,-1,nt,nt
COc1ccc(-c2nc3c(C(=O)NCCN(C)C)cccc3c3ccccc23)cc1,12*,3,-1,-2,26*,1
O=C(CNc1cccc(Cl)c1)c1ccc(Br)cc1,8.9*,5,2,-1,9.8*,-1
NC(=O)c1ccccc1N/C=C/C(=O)c1ccccc1,8.0*,-6,4,0,11*,9.8*
C/C(=N/NC(=O)c1ccccn1)c1c[nH]c2ccccc12,16*,-3,2,0,12*,4
COc1ccc2c(c1)c(CC(=O)Nc1cc(C)ccc1C)c(C)n2C(=O)c1ccc(Cl)cc1,-4,21,-1,0,nt,nt
Cc1ccc(S(=O)(=O)Nc2cccc(-c3ccc(N4CCCCCC4)nn3)c2)cc1C,3,39,3,-1,nt,nt
Cc1c(/C=C/C(=O)c2ccc(O)cc2)cnn1C,8.0*,-11,5,1,14*,6.9*
CC(=O)c1ccc(N2CCN(c3ccnc4cc(Cl)ccc34)CC2)cc1,5,24,-2,0,nt,nt
COCCNc1nc2nonc2nc1N1CCC(N(C)C)C1 (centres undefined),-1,-5,1,-1,nt,nt
CCn1cc(CNC(=O)NC2CCCCC2)c(C)n1,12*,-12,7,1,3,4
CC(=O)c1ccc(NC(=O)CCNS(=O)(=O)c2ccccc2F)cc1,-1,-5,1,0,nt,nt
COc1ccc(-c2cc(CNc3nc(NC(C)C)nc4cc(-c5ccccc5)sc34)on2)cc1,12*,3,-3,4,3,4
C=CCn1c(-c2ccc(OC)c(OC)c2)n[nH]c1=S,-9,-5,0,0,nt,nt
O=C(COc1cccc(C(F)(F)F)c1)Nc1cccnc1,8.4*,-4,1,0,-1,-1
O=c1nc2c(O)cccn2c2c1c(=O)[nH]c1ccccc12,-4,-25,-1,-1,nt,nt
COc1ccc(C(=O)Nc2cccc(-c3cnc4ccccc4n3)c2)cc1,8.4*,-3,0,0,-3,3
COc1ccccc1C(=O)Nc1ccc2c(c1)OCCO2,8.1*,-6,4,0,7,11*
O=C(NC1CCN(Cc2ccccc2)CC1)c1cccc(OC(F)F)c1,10*,-8,-1,0,6,0
CCOC(=O)/C(C#N)=C/c1c(Oc2cc(C)cc(C)c2)nc2ccccn2c1=O,8.2*,-9,0,0,-3,0
O=C(N/N=C1/CC2C=CCC12)c1ccco1 (centres undefined),8.9*,-10,2,-1,2,1
